# PubChem BioAssay (NCATS)
# Inconclusive results are not listed. Unmarked numbers belong to inactive results. The source made the active and inactive calls. Calls come from the whole dose curve.
# Experiment: Cytotoxicity counterscreen for inhibitors of SARS-CoV-2 cell entry (AID 1645845); note: nearly all actives have a fitted effect of over 50% in size
# Settings: cell viability (SARS-CoV-2 entry assay cells); series mostly up to 57.1 µM; activity change, negative = cytotoxicity: at the top concentration
# Procedure, shortened: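 Expi293F/hACE2 cells seeded overnight; cpd pin-transferred in DMSO, 1 h preincubation, + media, 48 h 37 C 5% CO2; ATPLite 1step luminescence; normalized to cells and no cells.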
# % is set by controls: 0 for no effect and ±100 for the full control effect; potency is the fitted concentration of half-maximal effect.
Structure (SMILES),outcome,"activity change, negative = cytotoxicity",Potency
OCCn1cc(-c2cnc3nnn(Cc4ccc5ncccc5c4)c3n2)cn1,inactive,–,–
O=C(Nc1cccc(C2=NCCN2)c1)Nc1cccc(C2=NCCN2)c1,inactive [at 27.1 µM],–,–
CC[C@@H](C)[C@H](NC(=O)[C@H](CC1CCCCC1)NC(=O)c1ccno1)C(=O)N1CCC2(CCc3ccccc32)CC1,–,-17.6%,–
N#Cc1c(O)c2c(-c3ccc(-c4ccccc4O)cc3)csc2[nH]c1=O,inactive,–,–
CNCc1ccc(-c2[nH]c3cc(F)cc4c3c2CCNC4=O)cc1,–,–,inactive
CC(C)(C)c1cc(C(=O)O)c(NC(=O)Nc2ccc3[nH]ncc3c2)s1,inactive,–,–
CC(C)c1ccc2c(c1)c(SC(C)(C)C)c(CC(C)(C)C(=O)O)n2Cc1ccc(Cl)cc1,–,4.37%,–
O=C(O)CCC1CCC(c2cc(F)ccc2F)(S(=O)(=O)c2ccc(Cl)cc2)CC1 (stereo not drawn),–,-13.2%,–
CC(C)(C)NCC(O)c1ccc(O)c(CO)c1 (stereo not drawn),–,–,inactive
C#Cc1cccc(Nc2ncnc3cc(OC)c(OCCCCCCC(=O)NO)cc23)c1,–,–,10 µM (active)
CC(=O)N[C@@H](Cc1ccc(O)cc1)C(=O)O,–,-5.49%,–
COc1cc2c(Oc3ccc(NC(=O)C4(C(=O)Nc5ccc(F)cc5)CC4)cc3F)ccnc2cc1OCCCN1CCOCC1,–,–,31.6 µM (active)
CN1CCN(c2c(F)cc3c(=O)c(C(=O)O)cn4c3c2OCN4C)CC1,inactive [at 27.1 µM],–,–
CCOc1cc2ncc(C#N)c(Nc3ccc(OCc4ccccn4)c(Cl)c3)c2cc1NC(=O)/C=C/CN(C)C,–,–,inactive
Cc1cn(-c2cc(NC(=O)c3ccc(C)c(Nc4nccc(-c5cccnc5)n4)c3)cc(C(F)(F)F)c2)cn1,–,–,inactive
O=C(O)[C@@H](c1ccc(OCc2ccc3ccccc3n2)cc1)C1CCCC1,inactive,–,–
CN(C(=O)C(Cl)Cl)c1ccc(OC(=O)c2ccco2)cc1,–,1.42%,–
O=C(O)CNC(=O)CNC(=O)CNC(=O)CSC(=O)c1ccccc1,inactive,–,–
CCCOC(=O)c1ccc(O)cc1,–,-1.89%,–

Structure (SMILES),outcome,"activity change, negative = cytotoxicity",Potency
Cn1cc(-c2[nH]c3cc(NC(=O)[C@H](N)C4CCCCC4)cc4c3c2C=NNC4=O)cn1,–,–,15.8 µM (active)
O=C(Nc1ccccc1-c1cn2c(CN3CCNCC3)csc2n1)c1cnc2ccccc2n1,–,–,7.08 µM (active)
C[C@@H](Oc1cc(-c2cnn(C3CCNCC3)c2)cnc1N)c1c(Cl)ccc(F)c1Cl,–,–,25.1 µM (active)
COCCNCCCn1c(C(=O)CF)c(-c2ccc(C)cc2)c2c(N)ncnc21,inactive,–,–
CCCCCN(CCC12CC3CC(CC(C3)C1)C2)C(=O)NCCCc1ccncc1,–,-4.14%,–
CCCCC(CC)COC(=O)c1ccc(N(C)C)cc1 (stereo not drawn),inactive,–,–
CC1=C(C/C=C(\C)CCC[C@H](C)CCC[C@H](C)CCCC(C)C)C(=O)c2ccccc2C1=O,–,1.4%,–
COc1cc(Nc2ncc(F)c(Nc3ccc4c(n3)NC(=O)C(C)(C)O4)n2)cc(OC)c1OC,–,1.68%,–
COc1ccc(CC2SC(=O)NC2=O)cc1C(=O)NCc1ccc(C(F)(F)F)cc1 (stereo not drawn),–,4.37%,–
CCN1CCN(c2cc3c(cc2F)c(=O)c(C(=O)O)cn3C2CC2)CC1,–,0.104%,–
[O-][n+]1cccc(/C(Cl)=N/OC[C@@H](O)CN2CCCCC2)c1,–,-4.86%,–
O=C(O)c1ccc2cc(-c3ccc(O)c(C45CC6CC(CC(C6)C4)C5)c3)ccc2c1,–,–,3.16 µM (active)
C#CC(C)(CC)OC(=O)c1ccccc1C(=O)O (stereo not drawn),inactive,–,–
Cn1c(NCCN(CCO)CCCc2ccc([N+](=O)[O-])cc2)cc(=O)n(C)c1=O,–,–,inactive
Cc1cnc(Nc2ccc(OCCN3CCCC3)cc2)nc1Nc1cccc(S(=O)(=O)NC(C)(C)C)c1,–,–,25.1 µM (active)
NC(=O)c1ccc(I)c([N+](=O)[O-])c1,–,0.188%,–
COc1cc2c(cc1OC)CC(=O)N(CCCN(C)C[C@H]1Cc3cc(OC)c(OC)cc31)CC2,–,–,inactive
Cc1cc(C(=O)NNCc2ccccc2)no1,inactive [at 114 µM],–,–
CC(C)c1ccc(Cn2ccc3c4c(N)nc(NC5CC5)nc4ccc32)cc1,–,–,2.51 µM (active)
